# Assay outcomes (PubChem)
# Most compounds without a hit are left out; they make up all but 1.2% or so of the library.
# AMA1-RON2 inh – inhibitors of Plasmodium falciparum AMA1-RON2 interaction; AlphaScreen AMA1-biotinylated RON2 peptide binding; Potency, µM (highest dose often 58.2 µM), for the others: top-dose activity change, negative = inhibition, most hits filed as inhibitors; hit rate 0.2% among 360,000; AID 720542;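 note: 0% = vehicle wells and -100% = peptide control; nearly all actives have a fitted effect of over 45% in size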
#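 AMA1 (3D7) with his tag at 25 nM final met compounds first, then biotinylated RON2 peptide at 25 nM; detection used donor plus acceptor beads, 10 µg/mL apiece, read by AlphaScreen after 30 min at room temperature.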
# Giardia FBPA inh – Giardia lamblia aldolase inhibition; A8B2U2; purified Giardia FBPA; Potency, µM (titrated, usually from 59.6 µM), for inactives: at the top dose activity, negative = inhibition, hits mostly inhibitors; hit rate 0.71% among 290,000; AID 2451; note: % is set by controls: 0 for no effect and ±100 for the full control effect; nearly all actives have a fitted effect of over 55% in size
#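 Giardia FBPA (40 nM reagent) was preincubated 10 min at RT with compound (up to 57.5 uM final), then substrate plus GAPDH/TPI/NAD/arsenate coupling system with diaphorase/resazurin was added; resorufin fluorescence (525/598 nm) was read after 20 min.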
# TbPYK inhibitor – blocks Trypanosoma brucei pyruvate kinase; Q57TT1; TbPYK enzyme, Kinase-Glo Plus ATP luminescence, 45 min; Potency, µM (highest dose often 76.8 µM), inactives show top-dose activity, negative = inhibition, most hits filed as inhibitors; hit rate 0.12% among 410,000; AID 624173; note: % is set by controls: 0 for no effect and ±100 for the full control effect; nearly all actives have a fitted effect of over 50% in size
#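 Luminescence from Kinase-Glo Plus, added after a 45-minute room-temperature reaction, served as the end-point read-out. The enzyme and substrate were preincubated with compound before ADP (130 uM final) initiated turnover. Concentration-effect curves came from normalized qHTS data.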
# LmPK inhibitor – LmPK (Leishmania mexicana) enzyme inhibition; Q27686; purified LmPK, Kinase-Glo ATP luminescence, 1 h; Potency, µM (series often up to 57.5 µM), for the others: at the top dose activity change, negative = inhibition, hits mostly inhibitors; hit rate 0.37% among 290,000; AID 1721; note: % is set by controls: 0 for no effect and ±100 for the full control effect
# Target sequence (Q27686 whole entry, looked up): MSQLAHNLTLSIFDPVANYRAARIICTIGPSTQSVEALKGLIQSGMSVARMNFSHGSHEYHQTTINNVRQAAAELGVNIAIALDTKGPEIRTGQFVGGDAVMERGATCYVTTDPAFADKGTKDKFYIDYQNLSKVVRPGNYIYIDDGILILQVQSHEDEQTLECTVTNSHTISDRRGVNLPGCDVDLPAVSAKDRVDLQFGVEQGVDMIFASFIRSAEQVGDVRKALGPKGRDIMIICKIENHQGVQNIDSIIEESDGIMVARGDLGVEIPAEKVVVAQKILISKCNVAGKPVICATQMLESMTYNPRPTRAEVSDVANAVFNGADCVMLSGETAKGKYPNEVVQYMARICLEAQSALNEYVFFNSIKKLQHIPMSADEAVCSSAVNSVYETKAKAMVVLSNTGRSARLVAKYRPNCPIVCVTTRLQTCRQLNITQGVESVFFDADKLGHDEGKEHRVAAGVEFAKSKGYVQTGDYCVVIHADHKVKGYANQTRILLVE
#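 qHTS format; LmPK 0.1 nM; substrates PEP 0.5 mM and ADP 0.1 mM. One-hour room-temperature incubation, then coupled luciferase luminescence; 0.5 nM enzyme wells mark activation.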
# NS1 inh – influenza NS1 inhibition | hit rate 0.4% among 270,000 | Potency, µM (titrated, usually from 46.1 µM), for inactives: at the highest dose activity, positive = more growth | AID 2326; calls by dose curve; note: actives are rising curves; nearly all actives have a fitted effect of over 50% in size
#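 A cell-based growth assay was used: compounds that relieve NS1-induced slow growth of budding yeast raise OD600. Assay medium was yeast nitrogen base with ammonium sulphate and -URA supplement, pH 6.0, with 2% galactose.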
# * hit, by the source's call; u = inconclusive; x = not tested or not shown; [ ] = remark or other dose. Unless noted, calls come from the whole dose curve; as a rule, active = well fitted curve in the direction sought with a large enough effect; inconclusive = small, poorly fitted or top-dose-only effect, or another doubt; inactive = no such curve, though single readings can be large; an effect the other way counts as inactive or inconclusive. Potency is the fitted concentration of half-maximal effect.
SMILES,AMA1-RON2 inh,Giardia FBPA inh,TbPYK inhibitor,LmPK inhibitor,NS1 inh
CCOc1cccc(CNc2ccc(O)cc2)c1OCc1ccc(Cl)cc1Cl,-8.2%,12.6µM*,u,5.3%,-5.4%
Cc1ccccc1-n1c([C@@H]2C[C@H]2c2ccccc2)n[nH]c1=S,71.3%,3.1%,u,11.2µM*,3.1%
Cc1cc(C)c2c(=O)n(CC(=O)NCCCN3CCN(c4ccccc4F)CC3)sc2n1,-1.2%,-13.5%,u,-25.5%,2.6%
NC(=O)c1ccc(-n2nnnc2SCC(=O)Nc2ccccc2)cc1,0.2%,-1.0%,1.4%,-1.2%,14.0%
CC(=O)OCC1=C(C(=O)O)N2C(=O)[C@@H](NC(=O)Cc3ccccc3)[C@H]2SC1,34.5%,x,-1.6%,x,x
C/C(=N\NC(=O)Cc1cc(=O)[nH][nH]1)c1cccc([N+](=O)[O-])c1,47.3%,-0.1%,-11.9%,-0.7%,27.1%
COc1ccc2c(c1)-c1c(sn(-c3ccccc3)c1=S)C(C)(C)N2,12.6µM*,-7.9%,-7.7%,-3.4%,u
C/C=C(\C)[C@H](O)C[Si](C)(C)c1ccccc1,x,-0.9%,x,x,x
COc1cc2c(cc1O)C(Cc1ccc(O)cc1)[N+](C)(C)CC2 (stereo unspecified),x,1.0%,x,x,x
Oc1ccccc1-c1nc2c3ccccc3c3ccccc3c2[nH]1,17.0%,17.7µM*,-11.8%,9.1%,7.4%
COC(=O)C1=C(C(=O)OC)[C@@H]2Nc3ccccc3[C@@]23C[C@@H](C(=O)OC)N(S(=O)(=O)c2ccc(C(F)(F)F)cc2)C3=N1,x,4.0%[12.9 µM],x,-3.6%[11.5 µM],x
OCCN(CCO)c1ncnc2nc[nH]c12,x,x,x,x,0.3%
O/C(=C\c1nc2ccccc2nc1/C=C(\O)c1ccccc1)c1ccccc1,7.1%,3.15µM*,-12.0%,u,x
CCOC(=O)c1ccc(N2C(=O)c3n[nH]c(-c4cccs4)c3C2c2cccc(OC)c2)cc1 (stereo unspecified),x,x,3.7%,x,x
Cc1nonc1C(=O)N/N=C/c1ccncc1,-2.3%,-1.3%,3.7%,15.8µM*,-0.2%
Cc1nc2c(=O)[nH]c(=S)[nH]c2[nH]c1=O,28.2µM*,x,u,x,x
COC1=NS(=O)(=O)c2ccccc21,11.7%,2.3%,1.2%,-6.3%,-10.4%
COCC(=O)n1nc(-c2ccccc2)nc1NCc1ccc(N(C)C)cc1,22.4µM*,-1.0%,-9.5%,2.1%,3.5%
N#CC(=C1C=C(Br)C(=NO)C=C1Cl)c1ccc(Cl)cc1,20µM*,x,-17.9%,x,x
Cc1c(Cl)sn(-c2ccc(Cl)cc2)c1=O,2.6%,-28.6%,4.47µM*,1.3%,-57.5%
Clc1ccc(-c2nc(-c3cnccn3)no2)cc1,13.7%,3.2%,-12.5%,7.94µM*,-1.5%
Clc1cccc(-c2nc(-c3ccccn3)no2)c1,26.0%,0.0%,-22.8%,10µM*,-15.1%
COc1ccccc1NS(=O)(=O)c1cc(NC(=O)c2sccc2C)ccc1N1CCOCC1,3.4%,-5.4%,-1.7%,5.5%,-17.3%
O=C(NCc1ccco1)c1cc2ccc(O)cc2oc1=O,-11.1%,0.1%,u,14.1µM*,-231.6%
Cc1ccc(-n2c(C)cc(C=C3C(=O)N(C)C(=O)N(C)C3=O)c2C)cc1,3.8%,x,1.2%,x,x
SMILES,AMA1-RON2 inh,Giardia FBPA inh,TbPYK inhibitor,LmPK inhibitor,NS1 inh
c1ccc(N=Nc2ccc3cccccc2-3)cc1,4.47µM*,x,-1.5%,x,x
Cc1cccc(NC(=O)CSc2ccc(-c3ccccn3)nn2)c1,x,x,-0.9%,x,x
COc1ccc(OCC(=O)Nc2nccs2)cc1,2.5%,1.0%,-25.2%,25.1µM*,-6.7%
COC(=O)N1C(/C=C/c2ccc3c(c2)OCO3)=Cc2ccccc2C1CC(C)=O (stereo unspecified),x,7.4%[12.9 µM],x,-3.1%[11.5 µM],x
COc1ccccc1/C=N/Nc1nccnc1Cl,5.0%,-16.6%,-5.4%,15.8µM*,1.5%
Cc1ccc(NC(=O)/C(=C/c2cccc([N+](=O)[O-])c2)NC(=O)C2CCCCC2)cc1,0.3%,0.5%,0.4%,4.5%,0.8%
Clc1ccc(/C=C/c2nc3ccccc3[nH]2)c(Cl)c1,-4.8%,-7.5%,3.5%,14.1µM*,-164.9%
N#Cc1cc(N2CCCCC2)c([N+](=O)[O-])cc1C#N,3.8%,0.3%,4.8%,-7.4%,1.1%
Cc1ccc(-c2[nH]c3ccccc3c2SCCNC(=O)c2cc3ccccc3oc2=O)cc1,-20.3%,-1.9%,-5.4%,-2.9%,u
COc1cccc(/C=N/n2c(C3CCCCC3)n[nH]c2=S)c1OC,88.8%,9.2%,5.62µM*,0.3%,-0.4%
COc1ccc(C(=O)COC(=O)c2cccnc2Cl)c(OC)c1,0.7%,-5.7%,-1.9%,-2.9%,x
COc1cc(/C=N/Nc2nncn2/N=C/c2ccc(O)c(OC)c2)ccc1O,10.8%,u,u,14.1µM*,x
Cc1ccc2c(c1)C(c1ccccc1)N(C(=O)COc1ccc(Cl)cc1Cl)CC(=O)N2 (stereo unspecified),x,x,-7.2%,x,x
Cc1ccc(/C=C/C(=O)Nc2cccnc2)o1,-2.4%,u,28.2µM*,-15.4%,16.2%
O=C1S/C(=C\c2ccc(N3CCOCC3)o2)C(=O)N1Cc1c(F)cccc1Cl,4.0%,u,25.1µM*,0.6%,-21.8%
O=C(COc1ccc2c(c1)OCO2)Nc1nccs1,u,-1.4%,u,14.1µM*,-8.0%
c1ccc(-c2cc(-c3nc(-c4ccccn4)no3)c3ccccc3n2)cc1,14.1%,x,-13.1%,x,-14.1%
O=c1ccc2nc3ccccc3sc-2c1,14.1µM*,x,u,x,x
C=C1c2cccc(C(F)(F)F)c2O[C@H](C(=O)OCC)[C@@H]1CCCCCC,x,-1.8%[89.2 µM],x,x,x
Cc1ccc(-n2sc3ccccc3c2=O)cc1S(=O)(=O)N1CCCCC1,-10.3%,u,3.98µM*,-2.8%,-27.0%
O=C(O)c1ccc(-c2nnc(-c3ccccc3)o2)cc1,2.9%,-1.3%,-26.3%,12.6µM*,3.7%
O=c1[nH]nc(CNc2ccc(O)cc2)c2ccccc12,-23.6%,17.7µM*,-16.1%,-9.1%,6.8%
COc1cccc(Cn2c(=O)cnc3cnc(N(C)C)nc32)c1,x,3.9%,x,x,x
Cc1ccc2nc(NC(=S)NC(=O)c3ccc(OC(C)C)cc3)sc2c1,23.9%,-16.4%,2.8%,12.6µM*,-199.1%
COc1ccc(CC2=C(O)c3ccccc3C(=O)C2=O)cc1,-1.5%,-20.4%,-3.8%,2.3%,-125.3%
Cc1ccc2c(c1)CC1(CN2C)C(=O)NC(=O)N(c2ccccc2C)C1=O (stereo unspecified),-3.4%,-18.9%,-2.2%,1.1%,14.6%
